# Data taken from PubChem BioAssay (NCI).
# “And” between values parts separate entries of the source, which are not always exact repeats. Equal entries are not always repeated. The panel holds about 83,000 compounds, 20% with a hit somewhere; the sample as a whole holds those more often.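 Compound tested at a single concentration for 48 hours in 96-well plates; a percent growth value below 10 was scored as active.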 The source made the active and inactive calls.
# What was measured:
# Test in all cases: NCI-60 one-dose screen, 48 h (100 = growth as untreated, 0 = no growth, -100 = all killed)
# Conditions in all cases: 10 µM unless noted
# NCI-H23 lung = system: NCI-H23 lung
# NCI-H226 lung = system: NCI-H226 lung
# NCI-H322M lung = system: NCI-H322M lung
# HOP-62 NSCLC = system: HOP-62 NSCLC
# NCI-H460 lung = system: NCI-H460 lung
# HOP-92 NSCLC = system: HOP-92 NSCLC
# NCI-H522 lung = system: NCI-H522 lung
# A549/ATCC NSCLC = system: A549/ATCC NSCLC
# 786-0 renal = system: 786-0 renal
# COLO 205 colon = system: COLO 205 colon
# DU-145 prostate = system: DU-145 prostate
# K-562 leukemia = system: K-562 leukemia
# MALME-3M melanoma = system: MALME-3M melanoma
# MDA-MB-231 breast = system: MDA-MB-231 breast
# RXF 393 renal = system: RXF 393 renal
# SF-268 CNS = system: SF-268 CNS
# SF-295 CNS = system: SF-295 CNS
# SF-539 CNS = system: SF-539 CNS
# UACC-257 melanoma = system: UACC-257 melanoma
# M14 melanoma = system: M14 melanoma
Structure (SMILES),growth (NCI-H23 lung),growth (NCI-H226 lung),growth (NCI-H322M lung),growth (HOP-62 NSCLC),growth (NCI-H460 lung),growth (HOP-92 NSCLC),growth (NCI-H522 lung),growth (A549/ATCC NSCLC),growth (786-0 renal),growth (COLO 205 colon),growth (DU-145 prostate),growth (K-562 leukemia),growth (MALME-3M melanoma),growth (MDA-MB-231 breast),growth (RXF 393 renal),growth (SF-268 CNS),growth (SF-295 CNS),growth (SF-539 CNS),growth (UACC-257 melanoma),growth (M14 melanoma)
N#Cc1cc(-c2ccnc(Nc3ccc(NC(=O)CCl)cc3)n2)ccc1N1CCCC1,-31.3% (active),-12.4% (active),53.4% (inactive),-4.87% (active),-35.9% (active),28.4% (inactive),-41.3% (active),-26.7% (active),-14.6% (active),-59.6% (active),17.1% (inactive),2.55% (active),-68.5% (active),-31.8% (active),-79.3% (active),-8.99% (active),-26.9% (active),-94.4% (active),3.7% (active),-40.9% (active)
Cc1cccc(Cc2cnc(NC(=O)CCCOc3ccc(Cl)cc3)s2)c1,54% (inactive),53.8% (inactive),44.7% (inactive),28.7% (inactive),9.65% (active),52.2% (inactive),42.5% (inactive),10.7% (inactive),11% (inactive),15.2% (inactive),24.2% (inactive),25.8% (inactive),32.5% (inactive),42.4% (inactive),4.99% (active),50.2% (inactive),12.6% (inactive),8.78% (active),23% (inactive),-1.79% (active)
O=[N+]([O-])c1ccc(S(=O)Cc2ccccc2)c([N+](=O)[O-])c1 (stereo not given),71.8% (inactive) and 82.7% (inactive),24.9% (inactive),99.5% (inactive),109% (inactive) and 47.2% (inactive),99.8% (inactive) and 103% (inactive),56.6% (inactive) and 7.51% (active),-98.3% (active) and -79% (active),83.2% (inactive) and 40.6% (inactive),84.2% (inactive) and 51.2% (inactive),-98.2% (active) and -92.3% (active),79.3% (inactive) and 70.5% (inactive),25.9% (inactive),-61.7% (active) and -33.4% (active),74.6% (inactive) and 82.1% (inactive),-36.6% (active) and -28.2% (active),86.6% (inactive) and 88.5% (inactive),95.9% (inactive),90.7% (inactive) and 46.3% (inactive),37% (inactive) and 69.3% (inactive),55.8% (inactive) and 31.7% (inactive)
C#CCn1cnc2cnc(Nc3cccc(NC(=O)CCl)c3)nc21,-8.25% [6.25 µM] (active),-26% [6.25 µM] (active),10.4% [6.25 µM] (inactive),4.26% [6.25 µM] (active),-13.4% [6.25 µM] (active),12.6% [6.25 µM] (inactive),-57.1% [6.25 µM] (active),-51.3% [6.25 µM] (active),2.39% [6.25 µM] (active),-57.3% [6.25 µM] (active),17.1% [6.25 µM] (inactive),4.47% [6.25 µM] (active),28.1% [6.25 µM] (inactive),14.6% [6.25 µM] (inactive),-27.5% [6.25 µM] (active),6.9% [6.25 µM] (active),16.1% [6.25 µM] (inactive),-0.618% [6.25 µM] (active),1.35% [6.25 µM] (active),-49.1% [6.25 µM] (active)
CCOC(=O)c1nc2c3ccccc3cnn2c1C(=O)c1ccc(OC)cc1,84.4% (inactive),81.9% (inactive),101% (inactive),77.4% (inactive),103% (inactive),86.5% (inactive),95.2% (inactive),87.2% (inactive),102% (inactive),97.5% (inactive),105% (inactive),96.9% (inactive),102% (inactive),81.7% (inactive),106% (inactive),103% (inactive),98.7% (inactive),97.7% (inactive),95.4% (inactive),101% (inactive)
O=C(NCc1cccnc1)/C(=C\c1ccc(Br)cc1)S(=O)(=O)c1ccccc1,-43.7% (active),7.52% (active),1.87% (active),-34.1% (active),-30.5% (active),-2.35% (active),-71.2% (active),-3.53% (active),-67.7% (active),-84.2% (active),-86.8% (active),29.7% (inactive),-20.5% (active),-65.7% (active),-88% (active),-30.9% (active),13.9% (inactive),-59% (active),-20.5% (active),-41.1% (active)
COc1cc(C(=O)c2ccccc2C(=O)O)c(OC)c2c1CCCC2,98.2% (inactive) and 94.4% (inactive),108% (inactive),108% (inactive) and 101% (inactive),106% (inactive),103% (inactive) and 107% (inactive),95.8% (inactive),106% (inactive) and 145% (inactive),97.5% (inactive) and 101% (inactive),94.2% (inactive) and 97.6% (inactive),114% (inactive) and 108% (inactive),99% (inactive) and 106% (inactive),85.7% (inactive) and 84.7% (inactive),90.5% (inactive) and 97.3% (inactive),87.8% (inactive) and 101% (inactive),107% (inactive) and 100% (inactive),92.5% (inactive) and 101% (inactive),97% (inactive) and 102% (inactive),97.3% (inactive) and 103% (inactive),95.9% (inactive) and 99.5% (inactive),94.4% (inactive) and 97.6% (inactive)
CCCCCCCCN(CCCCCCCC)CC(O)c1cc(Cl)ccc1OC (stereo not given),56% (inactive),62% (inactive),94.7% (inactive),80.8% (inactive),62.6% (inactive),66% (inactive),68% (inactive),83.9% (inactive),72.7% (inactive),55.5% (inactive),81.8% (inactive),50.1% (inactive),99.5% (inactive),51.6% (inactive),51.9% (inactive),84.4% (inactive),76.9% (inactive),77.8% (inactive),90.4% (inactive),84.9% (inactive)
Cc1ccc2c(c1)C(C)Cc1c(ncnc1-n1cnc3cc(C)ccc31)N2C (stereo not given),34% (inactive),47.4% (inactive),63.5% (inactive),27.6% (inactive),3.51% (active),10.4% (inactive),-30% (active),8.39% (active),10.7% (inactive),-51.2% (active),10.9% (inactive),6.54% (active),76.9% (inactive),38.5% (inactive),21.3% (inactive),25.6% (inactive),2.2% (active),16.8% (inactive),25.6% (inactive),17.7% (inactive)
COc1ccc(C(=O)c2ccc(OC)c(OC)c2OC)cc1,41.1% (inactive) and 40.7% (inactive),62.8% (inactive) and 53.2% (inactive),59% (inactive),41.7% (inactive) and 25.5% (inactive),20.1% (inactive) and 5.6% (active),59.6% (inactive) and 41.5% (inactive),11.2% (inactive) and 12.1% (inactive),47% (inactive) and 41.3% (inactive),74% (inactive) and 46.1% (inactive),3.87% (active) and -14.7% (active),25.9% (inactive) and 6.1% (active),29.3% (inactive) and 14.6% (inactive),51.5% (inactive) and 23.2% (inactive),59.2% (inactive) and 48.2% (inactive),9.82% (active) and 15.4% (inactive),49.3% (inactive) and 42.7% (inactive),13.2% (inactive) and -15.2% (active),9.19% (active) and -30.5% (active),48.6% (inactive) and 61% (inactive),24.5% (inactive) and 16.9% (inactive)
O=C(Nc1ncc(Cc2cccc(C(F)(F)F)c2)s1)c1ccc(-n2cnnn2)cc1,55% (inactive),69.3% (inactive),86.1% (inactive),104% (inactive),30.5% (inactive),86.2% (inactive),54.5% (inactive),34.4% (inactive),66.1% (inactive),121% (inactive),60.3% (inactive),21% (inactive),62.6% (inactive),96.9% (inactive),103% (inactive),55.4% (inactive),32.2% (inactive),47.9% (inactive),46.8% (inactive),41.4% (inactive)
C=CCN1C=CC(=O)[C@H](O[Si](C)(C)C(C)(C)C)[C@@H]1/C=C/c1ccccc1,-71.6% [100 µM] (active),-65.3% [100 µM] (active),-59.2% [100 µM] (active),-88.9% [100 µM] (active),-49.3% [100 µM] (active),-89.7% [100 µM] (active),-39.1% [100 µM] (active),-40.4% [100 µM] (active),-88.2% [100 µM] (active),-64% [100 µM] (active),-59.1% [100 µM] (active),4.18% [100 µM] (active),-57.5% [100 µM] (active),-68.3% [100 µM] (active),-45.5% [100 µM] (active),-58.2% [100 µM] (active),-66.7% [100 µM] (active),-82.7% [100 µM] (active),-75.9% [100 µM] (active),-78.6% [100 µM] (active)
N#C/C(=C\c1ccc(Br)cc1)n1nnc2c(F)cccc21,10.3% (inactive),25.5% (inactive),0.929% (active),53.8% (inactive),-33.7% (active),19.2% (inactive),-52.1% (active),14.8% (inactive),-13.5% (active),-15.9% (active),5.36% (active),12% (inactive),-2.35% (active),-10.6% (active),-57.9% (active),20.3% (inactive),24.7% (inactive),-7.82% (active),-10.7% (active),2.49% (active)
